Test results taken from ChEMBL document CHEMBL3988442, “University of Dundee, Small-Polar-MMV Screening Library” (2021).

How the values were obtained:
[1] = molecular target: T1, Aspartate--tRNA(Asp/Asn) ligase (Mycobacterium tuberculosis (strain ATCC 25618 / H37Rv)) (UniProt P9WFW3); assay: Assay for Asp RNA synthetase-1 from Mycobacterium tuberculosis; type: functional; design: scale not given: direction of the effect not stated beside the values; settings: 30 µM; also: in the data most compounds retested in dose-response had high values
T1 sequence (whole entry): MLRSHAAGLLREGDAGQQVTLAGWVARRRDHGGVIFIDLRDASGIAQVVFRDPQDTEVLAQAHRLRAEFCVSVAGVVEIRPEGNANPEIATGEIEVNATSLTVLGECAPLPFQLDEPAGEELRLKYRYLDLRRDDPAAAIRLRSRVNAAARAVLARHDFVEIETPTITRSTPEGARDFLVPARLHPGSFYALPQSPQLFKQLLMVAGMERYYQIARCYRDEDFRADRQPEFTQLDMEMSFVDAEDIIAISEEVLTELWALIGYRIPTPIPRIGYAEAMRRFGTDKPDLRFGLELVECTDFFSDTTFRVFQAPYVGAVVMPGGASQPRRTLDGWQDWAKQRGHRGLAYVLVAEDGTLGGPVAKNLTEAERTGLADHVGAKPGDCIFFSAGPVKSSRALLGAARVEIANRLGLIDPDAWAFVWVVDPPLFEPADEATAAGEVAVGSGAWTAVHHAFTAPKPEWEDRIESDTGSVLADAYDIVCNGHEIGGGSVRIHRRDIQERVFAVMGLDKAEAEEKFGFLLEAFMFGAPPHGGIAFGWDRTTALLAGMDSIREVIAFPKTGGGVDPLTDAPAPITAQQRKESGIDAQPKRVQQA

[2] = molecular target: Shiga toxin 2 (Escherichia coli O157:H7) (UniProt P09385+P09386); assay: E. coli 0.157:H7 Shiga Toxin SOP - stx2 screening assay; type: functional; design: scale not given: direction of the effect not stated beside the values; settings: 30 µM

Structure (SMILES) | Percent Effect [1] | Percent Effect [2]
Cc1ccc(CCNC(=O)N2CCCC(Cc3nccn3C)C2)cn1 (stereo unspecified) | -1.82% | -13.3%
CS(=O)(=O)N1CCCC12CCCN(S(=O)(=O)c1cc(F)cc(F)c1)C2 (stereo unspecified) | -0.24% | 2.89%
COC[C@@]12CCO[C@@H]1CCN(C(=O)COc1ccccc1OC)C2 | 4.72% | 19.5%
CN(CC(=O)N1CCCC1Cn1cccn1)c1cnccn1 (stereo unspecified) | -1.26% | -0.699%
CN(CC1CCCCO1)C(=O)c1ccnc(OC2CCC2)c1 (stereo unspecified) | -2.11% | -8.22%
CCS(=O)(=O)N1C[C@H]2CCC[C@@]2(COc2ccccn2)C1 | 3.6% | 2.64%
CC(C)OCC(=O)N1CCCN(Cc2ccc(C#N)cc2)CC1 | -0.7% | 27.2%
Cc1nn(CC(=O)N2CCCCC2Cn2cccn2)c(C)c1Cl (stereo unspecified) | -0.127% | -13.2%
CCOCC1CC2(CCN(C(=O)c3ccccc3F)CC2)CO1 (stereo unspecified) | 3.1% | 5.12%
O=C(COc1ccc2c(c1)CCC2)N1CCOCC1c1ncon1 (stereo unspecified) | -4.77% | 22.5%
Cc1cnc(CN(C)C2CCN(CC(=O)Nc3c(C)n[nH]c3C)C2)o1 (stereo unspecified) | -2.74% | -14.3%
CC1=Nc2c(c(=O)[nH]n2C2CCCC2)C(c2cccc(O)c2)S1 (stereo unspecified) | 0.174% | 10.3%
Cc1csc(N2CCN(C(=O)CCC(=O)c3ccc(C)s3)CC2)n1 | -2.27% | 8.56%
CC(NC(=O)NCCCO)c1ccc2c(c1)OCCO2 (stereo unspecified) | 0.291% | -10.2%
CC1CCCN(C(=O)CCc2cccnc2)C1 (stereo unspecified) | -4.28% | -0.0678%
Cn1ccc(C(=O)NCc2cccc(N3CCCCC3=O)c2)cc1=O | 0.417% | -29.6%
Cc1ccccc1CSc1nc(N)cc(N2CC[C@@H](O)C2)n1 | 0.861% | 5.97%
CSC(C)C(=O)N1CCCN(Cc2cnn(C(C)C)c2)CC1 (stereo unspecified) | -0.235% | 20.4%
Cc1nc(N2CCCC2)nc2c1CN(C(=O)N1CCOCC1)CC2 | 0.478% | -3.98%
COc1cccc2c1ccn2CCC(=O)NCCCC(=O)O | -1.42% | -21%
CN1CCC(C(=O)NCc2nncn2-c2ccccc2)CC1=O (stereo unspecified) | -4.57% | 18.1%
O=C(CC1CC1)N1C[C@@H]2CCN(c3cnccn3)C[C@@H]2C1 | -5.94% | -0.992%
CCOc1ccc2[nH]c(=O)c(CN3CCC(O)CC3)cc2c1 | -6.3% | -8.86%
COc1ccccc1C(=O)N1CCCC1Cn1cc(C)cn1 (stereo unspecified) | 3.31% | 26.5%
Cc1nccc(CNC(=O)NCCOc2ccc(F)c(F)c2)n1 | -2.26% | -21%
CCc1noc(C(C)N2CCN(c3ccc(C#N)cn3)CC2)n1 (stereo unspecified) | -2.49% | -26.5%

Structure (SMILES) | Percent Effect [1] | Percent Effect [2]
CN(C)CCNC(=O)c1ccc(OC2CCN(S(C)(=O)=O)CC2)c(Cl)c1 | 1.85% | -25.9%
Cc1cccc(CN2CCc3ncnc(N4CCOCC4)c3CC2)n1 | -3.01% | -8.89%
Cc1nc(C2CCN(C(=O)CO)CC2)cc(N2CCOCC2)n1 | -1.91% | 17.7%
CC(C)c1nc(CN2CCN(C(C)c3nc(C4CC4)no3)CC2)no1 (stereo unspecified) | -2.84% | 5.21%
COc1ccc(C2CCCCCN2S(=O)(=O)N(C)C)cc1 (stereo unspecified) | -8.89% | -9.69%
Cc1cc(C(=O)N2CCN(C(=O)Cc3ccccn3)CC2)c(C)s1 | 2.55% | 7.06%
COc1cc(NC(=O)Cn2ccc3sc(C)cc3c2=O)cc(OC)c1 | -2.26% | 0.557%
CNc1oc(-c2ccc(OC)c(S(=O)(=O)N3CCCCC3)c2)nc1C#N | -1.39% | -28.4%
O=C(N1CCOCC1)[C@@]12CCO[C@@H]1CCN(CC1CCCCC1)C2 | -2.47% | -36.5%
CC(C)(C(=O)NCC(N)=O)c1ccccc1F | -1.56% | -19.3%
Cc1cc(C)n(Cc2cccc(C(=O)NCCN3CCOCC3)c2)n1 | 5.71% | -69.3%
CS(=O)(=O)NCCNC(=O)C1(c2cccc(Cl)c2)CC1 | -2.17% | -2.54%
Cc1cc(C2CCCN(C(=O)CN3CCN(C)CC3)C2)n[nH]1 (stereo unspecified) | -0.728% | 13.2%
Cc1cnc2n(c1=O)CC(C(=O)Nc1ccccc1Cl)CS2 (stereo unspecified) | -5.41% | -4.63%
CNS(=O)(=O)Cc1ccc(CNC(=O)Nc2cccnc2)cc1 | -0.514% | -38.8%
c1csc(CN2CCOCC3(CCN(C4CCOCC4)C3)C2)n1 (stereo unspecified) | 9.2% | -7.95%
NC(=O)C1CCCN(Cc2c(-c3ccco3)[nH]c3ncccc23)C1 (stereo unspecified) | 10.6% | 3.34%
COCCn1cc2c(n1)C(CNCc1ccco1)OCC2 (stereo unspecified) | 3% | -35.6%
O=C(CO)N1C[C@H]2CC[C@@H]1CN(C1Cc3ccccc3C1)C2 | 7.69% | 11.7%
COc1ccc(NC(=O)N2CCN(c3ncccn3)CC2)cn1 | -4.63% | -16.1%
Cn1cnc2c1CCN(Cc1nc(Cc3ccccc3)no1)C2 | -1.94% | 15.1%
CC(C)CN1CCC2(CCN(Cc3ccsc3)CC2)C1=O | -5.3% | -18.6%
Cc1ccc(N2CCCc3sc(C(=O)NCc4cccnc4)nc32)nn1 | -2.44% | -41.7%
Cc1ccc(NC2CCN(C(=O)COCC(F)(F)F)CC2)nn1 | -0.48% | -13.9%
CC(NC(=O)NCc1ccoc1)c1ccc2c(c1)CCC(=O)N2 (stereo unspecified) | -9.2% | -43.2%
CC(Oc1ccccc1C(F)(F)F)C(=O)NCC(N)=O (stereo unspecified) | -3.56% | 11.5%

Structure (SMILES) | Percent Effect [1] | Percent Effect [2]
Cc1nc(N2CCCC2)ncc1-c1cc(O)nc(N2CCCC2)n1 | -6.71% | -0.674%
CCc1nc(C2CCCN(C(=O)CCn3ccccc3=O)C2)no1 (stereo unspecified) | -0.767% | 7.71%
OC(COc1ccc(F)cc1)CN1CCC(Cn2cccn2)CC1 (stereo unspecified) | 1.46% | -35.3%
O=C(CCc1cscn1)NS(=O)(=O)c1ccc2ccccc2c1 | -3.43% | 11.4%
COC(=O)c1cccc(NS(=O)(=O)c2cnc(NC(C)=O)s2)c1 | -3.37% | -26.3%
CCOCC1CN(C(=O)CS(C)(=O)=O)Cc2cnn(C)c21 (stereo unspecified) | 1.19% | -6.98%
CCOc1cc(C)nc(N2CCN(C(=O)CC)CC2)n1 | 0.408% | 12.8%
O=c1[nH]c2c(c(=O)n1C1CCCCC1)CCC2Nc1ccccc1Cl (stereo unspecified) | 4.33% | -5.14%
CCc1[nH]ncc1C(=O)N1CCCN(Cc2cnn(C(C)C)c2)CC1 | 6.41% | 9.14%
Cn1nc2c(cc1=O)CN(Cc1nnc(C3CC3)o1)CC2 | 47.1% | -53.6%
CC1CCCN(CC(=O)N2CCC(c3ncc4c(n3)CCNC4)CC2)C1 (stereo unspecified) | -2.22% | -1.44%
CCOCCn1nc(C)cc1C(=O)N1CCN(C(C)C)C(CC)C1 (stereo unspecified) | -1.08% | 10.1%
Cc1ncc2c(n1)CCN(Cc1nc3ccccc3o1)C2 | 6.98% | -21.4%
COc1cc(CNCc2c(C)nn(C)c2N(C)C)ccc1C | -3.09% | 9.03%
CCn1cc(CN2CC3CCCN3C[C@H]2C)c(C)n1 (stereo partly specified) | 1.26% | -7.87%
CS(=O)(=O)c1cccc(C(N)c2ccc(F)c(F)c2)c1 (stereo unspecified) | -1.19% | -2.5%
CCc1nc(C2CCCN(C(=O)c3ccc4[nH]nnc4c3)C2)no1 (stereo unspecified) | 2.74% | 14.5%
CN1CCN(CC2CC2)C(=O)c2cnc(N3CCCC3)nc21 | -0.103% | -25.1%
Cc1ncc2c(n1)CN(CC(=O)Nc1ccncc1)CC2 | -0.281% | 5.69%
CCS(=O)(=O)N1CCc2c(CN(C)Cc3ccco3)cncc2C1 | -0.0582% | -1.96%
CNS(=O)(=O)c1cccc(C(C)NCc2ccccc2)c1 (stereo unspecified) | -1.42% | -14.4%
Cc1nn(CC(=O)N2CCN(c3ccncc3)CC2)c(C)c1Cl | 0.15% | -36.1%
O=C(c1ccco1)N1CCCC1C1CCN(Cc2ccccc2)CC1 (stereo unspecified) | 4.64% | -11.3%
Cc1cc(-c2cnc(NCc3cccnc3)nc2C(C)(C)C)on1 | 2.07% | 2.89%
COc1ncccc1C(=O)N1CC[C@H]2C[C@@H](C)O[C@@H]2C1 | -1.34% | -45%
CCC(C)N(C)CCNC(=O)NCc1cccc(-n2cncn2)c1 (stereo unspecified) | -1.54% | -5.27%

Structure (SMILES) | Percent Effect [1] | Percent Effect [2]
Cc1cnn(CC2CCCN2Cc2nc3ccccc3nc2C)c1 (stereo unspecified) | -1.82% | -1.37%
Cc1ccoc1-c1nnc(CN2CCn3c(nnc3C3CC3)C2)o1 | -2.98% | -36.6%
COc1cc(C(=O)NS(=O)(=O)c2cccc(C#N)c2)cc(Cl)c1OC | 0.845% | 3.59%
COc1ccc(C(CNC(=O)Nc2cn[nH]c2)N2CCOCC2)cc1 (stereo unspecified) | 1.21% | 23.8%
CCN(CC)C(=O)Nc1cc2c(cc1SC)OCCO2 | -1.51% | 12%
O=C(NCCCN1CCCC1)c1n[nH]c(=O)c2ccccc12 | -3.43% | -6.83%
CN(Cc1ccco1)[C@@H]1CN(C(=O)c2ccnnc2)[C@@H]2CCCO[C@H]12 | -2.73% | -1.33%
CS(=O)(=O)CCNC(=O)C1(c2cccc(Cl)c2)CCCCC1 | 1.2% | -20.3%
CC(C)CN1C[C@@H]2CN(C(=O)[C@H]3CCCO3)C[C@@H]2C1=O | 1.02% | -18.1%
O=C(NCc1csc(Br)c1)c1ccc(=O)[nH]n1 | -0.83% | -13.6%
CCN(C)c1ncnc2c1CCN(Cc1ccc(OC)cc1)CC2 | 7% | 4.46%
CCS(=O)(=O)N1CCC2(CC1)CN(Cc1ccccn1)C(=O)CO2 | 0.198% | -10.6%
N#CCCN(C(=O)CN1CCCC1C1CCCCC1)c1ccccc1 (stereo unspecified) | 8.01% | -20.8%
CCOC1CCCN(C(=O)NCCc2ccn(-c3ccccc3)n2)C1 (stereo unspecified) | 0.577% | 12.9%
Cc1nc(C2CCCN(C(=O)c3cccc(S(C)(=O)=O)c3)C2)no1 (stereo unspecified) | -2.72% | -6.27%
O=C(CCc1nccs1)N1CCC(N2CCNC2=O)CC1 | 4.28% | -16.6%
Cc1nc(C)n(CC2CCCCN2CC(=O)Nc2ccncc2)n1 (stereo unspecified) | -1.82% | -16.8%
Cc1nc(CN2CCCC(N(C)CCc3ccncc3)C2)no1 (stereo unspecified) | 0.35% | 22.9%
COc1ccc(CN2CCCC2Cn2nc(C)nc2C)cc1F (stereo unspecified) | -1.56% | -0.778%
COc1ccccc1CC(=O)NCCCN1CCCC1C(=O)N(C)C (stereo unspecified) | 5.61% | -5.75%
O=C(Cn1c(=O)n(Cc2ccco2)c2ncccc21)NC1CCCCC1 | -3.2% | -5.4%
c1cc(-c2cnccn2)cc(-c2ccn(CCN3CCCC3)n2)c1 | 1.97% | -29.3%
Cc1cccc(CN2C(=O)CO[C@@H]3CN(Cc4nccn4C)C[C@H]32)c1 | -0.971% | -7.92%
Cc1nc(C)n(C2CCCN(C(=O)Cc3cccnc3)C2)n1 (stereo unspecified) | -4.24% | 1.27%
COc1ccc(-c2nc(CN3CCN(CCO)CC3)co2)cc1 | -0.607% | -96.9%
